# In ChEMBL document CHEMBL4513216, “Probing the Open Global Health Chemical Diversity Library for Multistage-Active Starting Points for Next-Generation Antimalarials” (ACS Infect Dis, 2020):
# The whole screen tested about 68,000 compounds, of which about 2,700 (4%) showed an effect of 50% or more. This excerpt belongs to a sample that is enriched for strong results.
# Test system: Plasmodium berghei
# Assay: Screen against P. berghei liver stage (PbLuc), transformed with Luciferase, at 2uM
# Assay type: functional, HepG2
# Conditions: tested at 2 uM
row,SMILES,INHIBITION [%]
1,Cc1cc(N2CCCC(O)(CN(C)C)CC2)nc(-c2ccccc2)n1 (centres undefined),1.06
2,CC(=O)NCCCSC1CCCN(c2ccccc2Cl)C1=O (centres undefined),-1.89
3,COc1cc(N2C[C@H]3CC[C@@H](C2)N(CC2CCC2)C3=O)ncn1,8.26
4,CN(C)C(=O)c1cnc2n1CCN(Cc1ccccc1)C2,-26.24
5,CCn1c(C2CCN(C(=O)c3cc(Cl)no3)CC2)nn(C)c1=O,13.76
6,CCOc1ccc(OCCN2CCC(N3CCNC3=O)CC2)cc1,12.81
7,O=C(NC1CC1)[C@H]1CN(Cc2ccc3c(c2)OCO3)C[C@H]2OCC[C@@H]12,-0.18
8,Cc1nccc([C@H]2C[C@@H]3CCN(S(=O)(=O)N(C)C)C[C@H]3O2)n1,21.33
9,O=C(Cc1cccs1)N1CC[C@H]2[C@H]1CCN2Cc1cccnc1,7.33
10,CC(=O)N1CCC2(CC1)CN(C(=O)c1ccc3c(c1)OCCO3)C2,41.38
11,CCn1cc(S(=O)(=O)Nc2nc3c(s2)CCCC3)cn1,23.02
12,COc1nccc(C(F)(F)F)c1C(=O)O,-16.59
13,CC(O)CN1CCN(Cc2nnc(C3CC3)o2)CC1 (centres undefined),7.54
14,CCn1cc(S(=O)(=O)NC(CO)Cc2ccccc2)cn1 (centres undefined),29.19
15,COc1ccc(C(=O)C2CCCN(c3cc(N)ncn3)C2)c(C)c1 (centres undefined),16.32
16,Cn1ncc2c1CCCC2NCc1cccc(F)c1 (centres undefined),-33.95
17,CC(C)n1ccnc1CN1CCOC(CC2CCCCC2)C1 (centres undefined),63.23
18,COCCCNc1c(C#N)c2c(c3nncn13)CN(C)CC2,52.23
19,CCN(C)C[C@@H]1CN(C(=O)c2cc(-c3ccc(F)cc3)n[nH]2)C[C@@H]1CO,54.49
20,NC(=O)COc1ccc(CN2CCNC(C(=O)NC3CC3)C2)cc1Cl (centres undefined),32.69
21,O=C(CN1C=Nc2ccccc2S1(=O)=O)NCC1CC1,66.2
22,CNS(=O)(=O)CCCN1CCCN(Cc2ccccc2)CC1C (centres undefined),32.03
23,O=C(NCCc1ccco1)Nc1cc(C(F)(F)F)c[nH]c1=O,-6.16
24,O=C(c1ccncn1)N1CCC[C@]2(C[C@H](OCC3CC3)CO2)C1,16.78
25,COc1c(C2CCCN2Cc2noc(C(C)C)n2)c(C)nn1C (centres undefined),59.93
26,O=C(C1CCCc2[nH]ncc21)N1CCCCCC1 (centres undefined),-0.54
27,O=C(NCc1ccccn1)c1cncc(C2CCCN2)n1 (centres undefined),20.28

row,SMILES,INHIBITION [%]
1,C1CC(N2Cc3nnn(CC4CC4)c3C(COCC3CC3)C2)C1 (centres undefined),10.71
2,CC(C)N1CCC(CC(=O)NCCc2cc(O)ncn2)CC1,60.59
3,CCOCC1CCN(C(=O)C(c2ccccc2F)N(C)C)CC1 (centres undefined),-45.44
4,Cc1cc(NC(=O)N(CCC#N)CCCN(C)C)ccc1F,-11.32
5,CC(=O)NCC(=O)N1CCCC1c1ccc(CN2CCOCC2)cn1 (centres undefined),26.22
6,CCN(Cc1nc2c(cnn2C)c(=O)[nH]1)Cc1ccco1,53.98
7,Cn1ccnc1CN1CCN(CC(O)c2ccc(F)c(F)c2)CC1 (centres undefined),56.67
8,CCOc1ccccc1Nc1nc2c(C)nn(C)c2c(=O)n1C,-51.9
9,O=C(c1cccc(F)c1)N1CCC2(CC1)CN(c1ccccn1)CCO2,-29.13
10,CCCC(=O)N1CCC(C(=O)NCCN2CCC(C)CC2)CC1,20.43
11,Cc1nc(CN(C)C2CCN(Cc3ccc4ccccc4n3)C2)no1 (centres undefined),55.7
12,CCN1CC2(CCN(CC3COCCO3)CC2)OC1=O (centres undefined),65.1
13,CCCc1nnc(NC(=O)N2CCCC2c2ccncc2)s1 (centres undefined),-24.78
14,CCC(=O)N1CCCC1c1nccnc1Nc1nc(C)cc(C)n1 (centres undefined),44.72
15,CN(Cc1cnn(C)c1)S(=O)(=O)N1CCCCCC1,47.68
16,CCCc1nc(C(C)(C)NC(=O)C2CC(=O)N(CC)C2)no1 (centres undefined),-2.17
17,CCn1ccnc1CN(C)CC1CCCN1c1cccnn1 (centres undefined),55.52
18,O=S(=O)(CCNCc1cc(O)c2cc(F)ccc2n1)N1CCCC1,-9.89
19,Cc1cccnc1CN1CCOC(Cc2cccc3ccccc23)C1 (centres undefined),31.05
20,CC(C)Cc1nc(CO)n(-c2ccc3c(c2)OCCO3)n1,31.8
21,CN1C[C@@H](F)[C@@H](OCc2nc3ccccc3[nH]2)C1,40.83
22,N#Cc1ccc(OC2CCN(C(=O)c3ccc(Br)o3)CC2)nc1,-2.43
23,Cc1nc(C)c(CC(=O)NCc2cccnc2OC2CCCC2)c(=O)[nH]1,-10.1
24,CCN1CCN(Cc2coc(-c3cccc(F)c3)n2)CC1,23.92
25,CNS(=O)(=O)c1cccc(CNC(=O)c2cnn(C)c2C)c1,-2.2
26,Cn1cc(CN2CCC3(CCN(c4cnn(C)c4)C3=O)C2)cn1 (centres undefined),13.61
27,Cc1nc2sccn2c1C(=O)N1CCc2c(nc(N(C)C)[nH]c2=O)C1,68.02
